Tau fil binding – qHTS Assay for Tau Filament Binding; Microtubule-associated protein tau (Homo sapiens), P10636; recombinant tau filaments, thioflavin S fluorescence, 15 h; filaments grown with octadecylsulfate alongside compound; Potency, µM (top dose mostly 57.1 µM), for the others: at the highest dose activity change, negative = inhibition; 71,000 tested, 2% active; AID 596, 2007;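 also: % is scaled to controls: 0 for no effect and ±100 for the full control effect; actives lower thioflavin S fluorescence by blocking filaments or displacing dye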
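His-tagged recombinant human tau (exons 2, 3 and 10 included), 1 uM, was induced to fibrillize by 30 uM sodium octadecylsulfate with compound present. After 15 h at 37 C, thioflavine S fluorescence (ex 450, em 510 nm) was read.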
ERK AVP inh – qHTS Assay for Inhibitors of the ERK Signaling Pathway using a Homogeneous Screening Assay; 72,000 tested, 0.99% active; Potency, µM (top dose mostly 57.5 µM), for inactives: at the top dose activity, negative = inhibition, most hits filed as inhibitors; HEK293-V1b, vasopressin-stimulated pERK AlphaScreen; also: % is scaled to controls: 0 for no effect and ±100 for the full control effect; nearly all actives have a fitted effect of over 55% in size
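Overnight-seeded V1b-HEK293 cells in 1% FBS got compound, then vasopressin (25 nM final, 5 min, 37C), then lysis buffer. AlphaScreen detection of phospho-ERK; activity normalized to basal and full-stimulation controls.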
ALOX15 inhib – qHTS Assay for Inhibitors of 15-hLO (15-human lipoxygenase); Polyunsaturated fatty acid lipoxygenase ALOX15 (Homo sapiens), P16050; purified 15hLO-1, xylenol orange hydroperoxide absorbance; Potency, µM (series often up to 57.1 µM), inactives show at the highest dose activity change, negative = inhibition, actives largely listed as inhibitors; 74,000 tested, 1.4% active; also: % is scaled to controls: 0 for no effect and ±100 for the full control effect; nearly all actives have a fitted effect of over 55% in size
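Quantitative HTS in 25 mM Hepes pH 7.5 containing 0.01% Triton X-100: human 15hLO-1 at 40 nM, arachidonic acid at 50 uM, 6 min turnover. Product quantified via ferrous oxidation/xylenol orange, 573:405 nm absorbance ratio.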
Casp1 inh – qHTS Assay for Allosteric/Competitive Inhibitors of Caspase-1. P29466. Caspase-1 enzyme, Ac-WEHD-AFC fluorogenic rate. Potency, µM (series often up to 57.5 µM), inactives show at the top dose activity change, negative = inhibition, hits mostly inhibitors. 75,000 tested, 0.03% active;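 also: plate controls were vehicle for no effect and no substrate for full effect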
Target sequence (P29466 120-297 limits assumed): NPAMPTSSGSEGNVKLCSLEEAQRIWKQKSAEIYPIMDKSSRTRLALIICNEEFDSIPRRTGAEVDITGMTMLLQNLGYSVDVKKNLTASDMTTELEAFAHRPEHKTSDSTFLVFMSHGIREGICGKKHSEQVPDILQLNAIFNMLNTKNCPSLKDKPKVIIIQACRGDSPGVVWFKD
Target sequence (P29466 317-404 limits assumed): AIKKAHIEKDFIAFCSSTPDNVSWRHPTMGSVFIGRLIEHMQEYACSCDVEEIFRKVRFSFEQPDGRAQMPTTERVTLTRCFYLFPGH
Casp7 inh – qHTS Assay for Allosteric/Competitive Inhibitors of Caspase-7; P55210; 75,000 tested, 0.02% active; recombinant caspase-7, Ac-DEVD-AFC fluorescence rate; AID 889, 2007; Potency, µM (titrated, usually from 57.5 µM), without a hit: top-dose activity change, negative = inhibition, most hits filed as inhibitors; active = well fitted inhibition curve with a large enough effect in the main read-out, with a control signal flat, not every such curve was filed as active; inconclusive = small, poorly fitted or top-dose-only effect, or a change in a side signal; also: % of control where 0% means no effect
* marks the source's active call; other numbers are inactive results; i = inactive; ? = inconclusive; nt = no result given; [ ] = remark or other dose. A selection: hits, their analogues and other compounds. The true share with any hit is near 3.9%. Unless noted, calls follow the shape of the dose curve; as a rule, active = well fitted curve in the direction sought with a large enough effect; inconclusive = small, poorly fitted or top-dose-only effect, or another doubt; inactive = no such curve, though single readings can be large; an effect the other way counts as inactive or inconclusive. Potency is read from the fitted curve at half-maximal effect.

SMILES	Tau fil binding	ERK AVP inh	ALOX15 inhib	Casp1 inh	Casp7 inh
Nc1ccnn1C1CCNCC1	25µM*	32%	65%	1%	1%
N#CC(C#N)=Cc1ccc([N+](=O)[O-])c(O)c1	2%	15%	-25%	6%	-1%
CCCCN1C(=O)NC(=O)C2(Cc3c(nc4ccccn4c3=O)N3CCc4ccccc4C32)C1=O (centres undefined)	21%	-13%	20µM*	-5%	-3%
N[C@@H](CSC1c2ccccc2-c2ccccc21)C(=O)O	8%[11.4 µM]	-1%[11.5 µM]	-20%[11.4 µM]	-3%[11.5 µM]	-2%[11.5 µM]
c1ccc2c(c1)Sc1ccccc1N2C[C@H]1CN2CCC1CC2	1.6µM*	-2%[11.5 µM]	-2%[11.4 µM]	-3%[11.5 µM]	0%[11.5 µM]
C=CC(=O)OCC(CO)(COC(=O)C=C)COC(=O)C=C	2%	16µM*	-10%	-5%	-1%
COc1ccc(N)cc1	-6%	22%	-10%	-8%	0%
CCC(=NCc1ccco1)c1c(O)n(C2CCCCC2)c(=O)[nH]c1=O	-10%	-13%	?	-3%	-6%
CCN(CC)C(=O)N[C@@H]1C=C2c3cccc4[nH]cc(c34)C[C@@H]2N(C)C1	3%	nt	nt	nt	nt
O=C(O)/C=C\c1ccc[c]([Sb](=[O])([OH])[OH])c1	5%[11.4 µM]	6%[11.5 µM]	-26%[11.4 µM]	-6%[11.5 µM]	-3%[11.5 µM]
COc1cccc2c1C(=O)c1c(O)c3c(c(O)c1C2=O)C[C@](O)(/C(C)=N\O)C[C@@H]3O[C@H]1C[C@H](N)[C@@H](O)[C@H](C)O1	1.6µM*	-7%[11.5 µM]	10%[11.4 µM]	-1%[11.5 µM]	-4%[11.5 µM]
COc1cc([C@@H](O)CN)ccc1O	3%	10%	10%	1%	-1%
Oc1ccc2c3c1O[C@@H]1[C@@H](O)CC[C@]4(O)[C@H](C2)N(CC2CCC2)CC[C@@]314	-9%	25%	12%	2%	3%
CN1C[C@H](C(=O)N[C@@]2(C)O[C@@]3(O)[C@H]4CCCN4C(=O)[C@@H](Cc4ccccc4)N3C2=O)C=C2c3cccc4[nH]cc(c34)C[C@@H]21	189%[11.4 µM]	8%[11.5 µM]	-16%[11.4 µM]	-16%[11.5 µM]	-26%[11.5 µM]
NNc1nncn1N	0%[11.4 µM]	-15%[11.5 µM]	-6%[11.4 µM]	1%[11.5 µM]	1%[11.5 µM]
COC(=O)[C@]1(C)CC[C@@]2(C)CC[C@@]3(C)C4=CC=C5C(=CC(=O)C(O)=C5C)[C@@]4(C)CC[C@@]3(C)C2C1 (some centres undefined)	nt	-19%	2µM*	2%	-3%
Cc1ccc(O)cc1	-3%	-22%	8%	-2%	-4%
N#C/C(=C\c1ccc(O)c(O)c1)C(=O)NCCCNC(=O)/C(C#N)=C/c1ccc(O)c(O)c1	5%	3%	3.2µM*	1%	1%
Oc1ccc(Cl)cc1Sc1cc(Cl)ccc1O	5%[11.4 µM]	-14%[11.5 µM]	4µM*	-4%	-9%
C[C@@]12CC[C@H](O)C[C@@H]1CC[C@H]1[C@H]2C[C@@H](O)[C@]2(C)[C@@H](C3=CC(=O)OC3)CC[C@@]12O	-10%	nt	nt	nt	nt
CC(=O)Oc1c2c(c(CC=C(C)C)c3c1C(=O)C1=CC4CC5C(C)(C)OC(C/C=C(\C)C(=O)O)(C4=O)[C@]15O3)OC(C)(CCC=C(C)C)C=C2 (some centres undefined)	nt	6.3µM*	?	-12%	?
CC1(C)CN=C(NCc2ccccc2Cl)S1	25µM*	-7%	14%	0%	1%
CC(C)(OO)c1ccccc1	-3%	-7%	0.13µM*	-2%	-1%
COC(=O)c1c(C)ccc2c(O)c3c(cc12)C(=O)c1c2c(cc(O)c1C3=O)[C@@]1(C)O[C@@](C)(O2)[C@@H](O)[C@H](N(C)C)[C@H]1O	4µM*	14%[11.5 µM]	?	4%[11.5 µM]	-3%[11.5 µM]
CC(=O)N1C[C@@H]2C[C@H](C1)c1cccc(=O)n1C2	-26%	nt	nt	nt	nt
CCCC[C@@H]1C[C@H]1C(NP(=O)(c1ccccc1)c1ccccc1)c1ccc(Cl)cc1 (some centres undefined)	10%	nt	nt	nt	nt

High-throughput results: PubChem, National Center for Advancing Translational Sciences (NCATS)
